Test results reported in PubChem BioAssay (EPA / NIEHS).
Results filed as inconclusive are left out. Calls of active or inactive are those of the source. Rule for the calls: active = hit-call score of the fitted dose curve at least 0.9, where 1 is the maximum; inconclusive = response in the unintended direction; inactive = score below 0.9.

assay: CCTE_Deisenroth_AIME_384WELL_CTox_Active: Cytotoxicity Assessment (CTOX) in CCTE's 384-well Estrogen Receptor Transactivation Assay with AIME metabolic competence (metabolism positive), Deisenroth Lab (AID 2284037);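 note: chemicals first conditioned 2 h by alginate-bound induced rat liver S9 before cells; activity means signal loss indicating cell death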
Experimental: CCTE_Deisenroth_AIME_384WELL (AIME metabolism assay) is a cell-based, single-readout assay that uses VM7Luc4E2, a human mammary gland/breast cell line, with measurements taken at 24 hour after chemical dosing in a 384-well plate.CCTE_Deisenroth_AIME_384WELL_CTox_Active is one of four assay components measured or calculated from the CCTE_Deisenroth_AIME_384WELL assay. It is designed to make measurements of a protease substrate, a type of viability indicator, as detected with substrate cleavage to a fluorescent probe in living cells.CCTE_Deisenroth_AIME_384WELL_CTox_Active is a component of the CCTE_Deisenroth_AIME_384WELL assay that measures the effect of retroftting the VM7Luc ERTA assay with the Alginate Immobolization of Metabolic Enzymes (AIME) metabolism method. AIME is optimized to impart phase I hepatic metabolism using phenobarbital/beta-naphthoflavone induced hepatic S9 from male Sprague Dawley rats. Parent chemicals are incubated for 2 hours in the AIME assay prior to transfer to the VM7Luc ERTA assay plate. […] This endpoint evaluates cytotoxicity in metabolism positive mode. Using a type of flourescent probe in VM7Luc cells, loss-of-signal activity can be used to understand loss of viability. This assay endpoint, CCTE_Deisenroth_AIME_384WELL_CTox_Active, was analyzed with bidirectional fitting in the ERTA assay.
The AIME procedure consists of a preparative "pre-stamping" step using a barium chloride/poly-L-lysine (PLL) solution followed by "stamping" the lid in alginate-hepatic S9 (metabolism positive) or alginate-water (metabolism negative) to form microspheres. Once stamping is completed, the AIME lids are placed in duplicate microplates (metabolism positive or negative) containing chemical solutions and incubated for two hours to facilitate metabolic reactions. The conditioned medium, containing parent chemical or metabolites, is then transferred to the cell-based VM7Luc Estrogen Receptor Transactivation Assay (ERTA) for 24 hours. A typical experimental design tests a 10-point concentration series (0.002 - 200 uM) for 8 compounds (96-well format) (Deisenroth 2020) or 32 compounds (384-well format) (Hopperstad 2022) in single technical replicate. AIME assay controls include trans-stilbene (bioactivated control) and ethylparaben (bioinactivated control). ERTA assay plate controls include 17-beta estradiol (positive control) and DMSO (solvent control). Experiments typically comprise a minimum of four experimental replicates (n=4).

SMILES | outcome | AC50
CCN(CC)C(=S)SSC(=S)N(CC)CC | inactive | 
CCCc1ccccc1 | inactive | 
C=CCc1cc(S(=O)(=O)c2ccc(O)c(CC=C)c2)ccc1O |  | 169 µM (active)
CCOC(N)=O | inactive | 
O=C1CN(N=Cc2ccc([N+](=O)[O-])o2)C(=O)N1 | inactive | 
CC(=O)c1ccccc1 | inactive | 
CCc1cccc(CC)c1N | inactive | 
c1ccc2c(c1)-c1cccc3c1c-2cc1ccccc13 | inactive | 
NC(=O)NN=Cc1ccc([N+](=O)[O-])o1 |  | 116 µM (active)
CCCCOC(=O)c1ccccc1 | inactive | 
CC(C)CC(C)O (stereo not given) | inactive | 
CCCCCOC(C)=O | inactive | 
OCCOCCOCCO | inactive | 
C[C@@H](Oc1ccc(CNC(=O)c2cccnc2Oc2ccc3c(c2)OCO3)c(F)c1)C(=O)O | inactive | 
OCc1ccccc1 | inactive | 
CC(C)CCCCCCOC(=O)C1CCCCC1C(=O)OCCCCCCC(C)C (stereo not given) | inactive | 
CCc1ccc(O)c(C(C)(C)C)c1 | inactive | 
c1ccc(C(O[C@@H]2CCCN(CCc3ccc4c(c3)OCO4)C2)c2ccccc2)cc1 | inactive | 
COS(C)(=O)=O | inactive | 
COc1cc2c(c(OC)c1OC)-c1ccc(OC)c(=O)cc1[C@@H](NC(C)=O)CC2 |  | 19.8 µM (active)
